According to PubChem BioAssay (NCATS):
Where “and” joins values, the source holds several entries; their conditions need not be identical. Equal values may be shown once. Inconclusive results are not listed. For some of these results: Results with a measured potency or affinity are listed apart. Calls of active or inactive are those of the source.

Columns and labels:
[1] = qHTS Assay for Identifying Gametocytocidal Compounds (AID 743244; active = well fitted curve in the direction sought with a large enough effect; an effect the other way counts as inactive or inconclusive; also: potency is read from the fitted curve at half-maximal effect;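 as to max response: % is scaled to controls: 0 for no effect and ±100 for the full control effect; actives lower the fluorescent signal which means gametocytes are killed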); details: P. falciparum 3D7 stage III-V gametocytes, alamarBlue, 72 h; max response: stronger effect = lower value
How it was run: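 P. falciparum 3D7 stage III–V gametocytes (20,000 cells/well) were exposed to compounds for 72 h at 37 °C, 5% CO2. AlamarBlue was then added for 24 h; decreased resorufin fluorescence (Ex 525/Em 598 nm) indicated loss of viability.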

[2] = Ebola virus entry assay, green fluorescence channel
[3] = Ebola virus entry assay, blue channel fluorescence
[4] = Ebola virus entry assay, ratio channel
[5] = Ebola virus entry assay, reporter ratio channel; AC50: Channel type: primary unless noted; outcome: Channel type: primary unless noted
[6] = Ebola virus entry assay, blue channel (ratio component)
[7] = qHTS profiling for inhibitors of Plasmodium falciparum (3D7) proliferation (AID 743322);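 also: infected erythrocytes exposed to compound for 72 h before lysis; 100% = DMSO vehicle wells and 0% = 0.29 µM artemisinin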; details: P. falciparum 3D7 proliferation; at 28.7 µM (top of the series)
How it was run: (§1)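 Erythrocytes infected with P. falciparum (0.3% parasitemia, 2.5% hematocrit) incubated with compounds 72 h at 37 C, 5% CO2. Lysis with saponin/Triton buffer containing SYBR Green I, overnight at room temperature in the dark; DNA fluorescence (485/535 nm) normalised to 0.29 uM artemisinin and DMSO.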

[8] = qHTS profiling for inhibitors of Plasmodium falciparum (DD2) proliferation (AID 743323); details: lower = more inhibition; at 28.7 µM (top of the series)
How it was run: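 Parasite DNA quantified by SYBR Green fluorescence (ex 485, em 535 nm) after saponin/Triton lysis and overnight dark incubation. Cultures: 0.3% parasitemia, 2.5% hematocrit, 72 h, 37 C; data scaled between DMSO and 0.29 uM artemisinin.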

[9] = qHTS profiling of the MIPE4 collection as inhibitors of Plasmodium falciparum (3D7) proliferation (AID 743344);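 also: scaled between DMSO vehicle wells and 0.29 µM artemisinin as full inhibition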; details: P. falciparum 3D7 in erythrocytes, SYBR Green DNA fluorescence, 72 h; at 28.5 µM (top of the series) unless noted
How it was run: as §1

[10] = qHTS profiling of the MIPE4 collection as inhibitors of Plasmodium falciparum (DD2) proliferation (AID 743345); details: P. falciparum Dd2 in erythrocytes, SYBR Green DNA, 72 h; at 28.5 µM (top of the series) unless noted
How it was run: as §1

[11] = qHTS profiling of the MIPE4 collection as inhibitors of Plasmodium falciparum (DD2) proliferation (Rep 2) (AID 743346); details: P. falciparum Dd2 in erythrocytes, SYBR Green DNA, 72 h; at 28.5 µM (top of the series) unless noted
How it was run: as §1

[12] = qHTS profiling of the MIPE4 collection as inhibitors of Plasmodium falciparum (HB3) proliferation (AID 743347);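 also: plate controls were DMSO vehicle wells for no effect and artemisinin wells for full effect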; details: P. falciparum HB3 in erythrocytes, SYBR Green DNA, 72 h; at 28.5 µM (top of the series) unless noted
How it was run: as §1

[13] = Ebola virus entry assay, green fluorescence channel; remark: listed apart in the source
[14] = Ebola virus entry assay, ratio channel readout
[15] = Ebola virus entry assay, green channel fluorescence
[16] = Ebola virus entry assay, blue channel fluorescence; remark: listed apart in the source
[17] = qHTS profiling for inhibitors of Plasmodium falciparum (HB3) proliferation (AID 743324; active = well fitted curve in the direction sought with a large enough effect; an effect the other way counts as inactive or inconclusive;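 also: 100% = DMSO vehicle wells and 0% = artemisinin-treated control wells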); details: Plasmodium falciparum HB3 blood-stage proliferation; at 28.7 µM (top of the series)
How it was run: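 P. falciparum HB3 grown in erythrocytes (0.3% parasitemia, 2.5% hematocrit final) with compound for 72 h at 37 C, 5% CO2. Parasite DNA detected by SYBR Green after saponin/triton lysis overnight; normalized to 0.29 uM artemisinin and DMSO.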

[18] = qHTS assay for cell viability of HEK293 cells (AID 743288; active = well fitted curve in the direction sought with a large enough effect; an effect the other way counts as inactive or inconclusive; also: % is scaled to controls: 0 for no effect and ±100 for the full control effect; nearly all actives have a fitted effect of over 50% in size); details: ATP luminescence (CellTiter-Glo), 18 h; max response: stronger effect = lower value
How it was run: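 HEK293 parental, 2,000 cells/well; ≥5 h pre-incubation 37 C; pintool compound addition; 18 h, 37 C; CellTiter-Glo 30 min RT; luminescence read.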

[19] = qHTS assay for cell viability of the p53RE-bla HCT-116 cell line (AID 743292; active = well fitted curve in the direction sought with a large enough effect; an effect the other way counts as inactive or inconclusive; also: % is scaled to controls: 0 for no effect and ±100 for the full control effect; nearly all actives have a fitted effect of over 55% in size)
How it was run: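 Intracellular ATP of p53RE-bla HCT-116 cells measured by luciferase luminescence following 16 h compound incubation at 37 C; DMSO-only wells served as vehicle controls.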
For efficacy in this document: 0% is about no effect.

CN1C(=S)CN=C(c2ccccc2)c2cc(Cl)ccc21
max response [1]: -6.22% (inactive) | efficacy [2]: 37% (inactive) | outcome [3]: inactive | outcome [4]: inactive | outcome [5]: inactive | outcome [6]: inactive

Cn1c(CCCC(=O)O)nc2cc(N(CCCl)CCCl)ccc21
max response [1]: -0.45% (inactive) | remaining parasite growth % (stronger effect = lower value) [7]: 92.7% | activity, percent of control [8]: 105% | parasite growth, % of DMSO control [9]: 97.1% | parasite growth remaining, % of DMSO control (lower = more inhibition) [10]: 81.5% | parasite growth, % of control (lower = inhibition) [11]: 85.2% | growth, % of control [12]: 104% | outcome [13]: inactive | outcome [14]: inactive | outcome [3]: inactive | outcome [4]: inactive | outcome [15]: inactive | outcome [16]: inactive | outcome [5]: inactive | outcome [6]: inactive

CCCCC/C=C\C/C=C\C/C=C\C/C=C\CCCC(=O)NC1CC1
max response [1]: 45.8% (inactive) | remaining parasite growth % (stronger effect = lower value) [7]: 6.79% | activity, percent of control [8]: 5.26% | remaining proliferation (% of control), lower = more inhibition [17]: 3.08%

Oc1cc(Cl)ccc1Oc1ccc(Cl)cc1Cl
remaining parasite growth % (stronger effect = lower value) [7]: 0.738% | activity, percent of control [8]: 2.03% | remaining proliferation (% of control), lower = more inhibition [17]: 1.17% | parasite growth, % of DMSO control [9]: 6.59% | parasite growth remaining, % of DMSO control (lower = more inhibition) [10]: 8.79% | parasite growth, % of control (lower = inhibition) [11]: 20.6% | growth, % of control [12]: 5.41% | efficacy [2]: -133% (inactive) | AC50 [3]: 15.8 µM (active) | AC50 [4]: 7.08 µM (active) and 14.1 µM (active) | AC50 [5]: 7.08 µM (active) and 14.1 µM (active)

CC(C)(C)CC(C)(C)c1ccc(O)cc1
max response [1]: -7.21% (inactive) and 8.2% (inactive) | max response [18]: -15.6% (inactive) | Potency [19]: inactive | efficacy [2]: -38.7% (inactive) | AC50 [3]: 20 µM (active) | AC50 [4]: 17.8 µM (active) and 15.8 µM (active) | AC50 [5]: 17.8 µM (active) and 15.8 µM (active)

Oc1ccc(Cl)cc1Cc1ccccc1
max response [1]: -3.88% (inactive) and -14.6% (inactive) | max response [18]: -10.2% (inactive) and -5.38% (inactive) | Potency [19]: inactive | efficacy [2]: -105% (inactive) | AC50 [3]: 20 µM (active) | AC50 [4]: 10 µM (active) and 14.1 µM (active) | AC50 [5]: 10 µM (active) and 14.1 µM (active)

C[C@@H]1[C@@H](C(=O)C[C@H]2O[C@@H]3O[C@]4(C)CC[C@@H]5[C@H](C)CC[C@@H]([C@H]2C)[C@@]35OO4)O[C@@H]2O[C@]3(C)CC[C@H]4[C@H](C)CC[C@@H]1[C@@]24OO3
Potency [1]: 0.0066 µM (active) | remaining parasite growth % (stronger effect = lower value) [7]: -0.0732% | activity, percent of control [8]: -0.0237% | remaining proliferation (% of control), lower = more inhibition [17]: 0.763% | parasite growth, % of DMSO control [9]: 20.5% | parasite growth remaining, % of DMSO control (lower = more inhibition) [10]: 7.59% | parasite growth, % of control (lower = inhibition) [11]: 8.22% | growth, % of control [12]: 29.5%
